Where “and” joins values, the source holds several entries; their conditions need not be identical. Equal entries are not always repeated. Results filed as inconclusive are left out. Calls of active or inactive are those of the source. Unless noted, calls follow the shape of the full dose curve.
Experiments:
[1] = Nuclear factor erythroid 2-related factor 2/antioxidant responsive element (Nrf2/ARE) small molecule agonists: luciferase reporter gene qHTS assay in human keratinocytes (AID 1919969); also: nearly all actives have a fitted effect of over 35% in size; also: potency is read from the fitted curve at half-maximal effect
[2] = biological target: Gonadotropin-releasing hormone receptor (Homo sapiens) (UniProt P30968); experiment: Human gonadotropin-releasing hormone receptor (GnRHR) small molecule agonists, calcium flux assay in GnRHR-HEK293 cells (AID 1920063); also: nearly all actives have a fitted effect of over 35% in size; also: potency is read from the fitted curve at half-maximal effect
Sequence of Gonadotropin-releasing hormone receptor (Homo sapiens) (P30968 whole entry, looked up): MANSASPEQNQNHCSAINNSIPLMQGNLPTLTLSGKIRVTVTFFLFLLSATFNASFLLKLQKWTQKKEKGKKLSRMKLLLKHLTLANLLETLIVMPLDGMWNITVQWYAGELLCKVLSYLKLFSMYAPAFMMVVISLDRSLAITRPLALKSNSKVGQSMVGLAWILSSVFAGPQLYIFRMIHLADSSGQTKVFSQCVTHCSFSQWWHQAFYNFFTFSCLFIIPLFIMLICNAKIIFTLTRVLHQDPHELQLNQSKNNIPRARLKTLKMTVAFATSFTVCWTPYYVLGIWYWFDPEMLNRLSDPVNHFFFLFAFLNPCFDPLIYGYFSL
Method in brief: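 HEK293 cells stably expressing human GnRHR were plated 18 h at 37 °C, loaded with calcium dye 1 h at 37 °C, then given compound in agonist mode; fluorescence (Ex/Em 480/540) read kinetically for 3 min at 1 s intervals.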

[3] = G protein-coupled receptor (GPCR) small molecule agonists, calcium flux assay: HEK293 wild type cell line counter screen (AID 1920065); also: potency is read from the fitted curve at half-maximal effect
Method in brief: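 Cells were plated and cultured 18 h at 37 C/5% CO2, then loaded with calcium dye for 1 h at 37 C. Compounds in DMSO were pin-transferred in agonist mode, and fluorescence (Ex/Em 480/540) was read kinetically for 3 min at 1 s intervals.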

[4] = p53 small molecule agonists, cell-based qHTS assay with human liver microsomes: qHTS cell viability counter screen (AID 1963579); also: nearly all actives have a fitted effect of over 45% in size
Method in brief: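 p53RE-bla cells (4,000/well) were pre-incubated 5 h at 37 C, then given compounds in DMSO plus human liver microsomes (0.5 mg/mL final) and NADPH (0.5 mg/mL final) for 16 h at 37 C. Viability was read by CellTiter-Glo luminescence.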

[5] = p53 small molecule agonists, cell-based qHTS assay with rat liver microsomes: qHTS cell viability counter screen (AID 1963580); also: nearly all actives have a fitted effect of over 45% in size
Method in brief: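 p53RE-bla HCT-116 cells were exposed 16 h at 37 C to compounds with rat liver microsomes (0.5 mg/mL) and NADPH (0.5 mg/mL). Viability was measured in the same wells as ATP content by CellTiter-Glo luminescence.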

[6] = p53 small molecule agonists, cell-based qHTS assay: qHTS cell viability counter screen (AID 1963581); also: nearly all actives have a fitted effect of over 45% in size
Method in brief: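 p53RE-bla HCT-116 cells were exposed to compounds for 16 h at 37 C; after the beta-lactamase FRET read in the same wells, CellTiter-Glo was added and luminescence (intracellular ATP) read after 30 min at room temperature.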

[7] = biological target: 5-hydroxytryptamine receptor 2A (Homo sapiens) (UniProt P28223); experiment: 5-hydroxytryptamine receptor 2A (HTR2A) small molecule antagonists, cell-based qHTS assay (AID 1963586); also: nearly all actives have a fitted effect of over 45% in size; also: potency is read from the fitted curve at half-maximal effect
Sequence of 5-hydroxytryptamine receptor 2A (Homo sapiens) (P28223 whole entry, looked up): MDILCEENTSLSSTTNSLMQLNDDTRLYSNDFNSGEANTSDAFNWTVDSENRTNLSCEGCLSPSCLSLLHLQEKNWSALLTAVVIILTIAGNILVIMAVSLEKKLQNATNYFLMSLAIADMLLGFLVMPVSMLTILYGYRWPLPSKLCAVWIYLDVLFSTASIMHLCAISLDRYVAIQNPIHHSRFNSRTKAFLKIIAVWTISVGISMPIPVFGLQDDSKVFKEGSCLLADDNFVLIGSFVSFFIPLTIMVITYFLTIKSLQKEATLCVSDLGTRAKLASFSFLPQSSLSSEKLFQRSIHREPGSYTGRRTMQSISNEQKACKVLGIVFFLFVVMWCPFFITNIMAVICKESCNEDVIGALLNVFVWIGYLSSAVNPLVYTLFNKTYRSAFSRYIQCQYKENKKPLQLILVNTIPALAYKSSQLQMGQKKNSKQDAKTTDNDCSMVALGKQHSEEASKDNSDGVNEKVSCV
Method in brief: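 Antagonist-mode intracellular calcium assay: DOI (4 nM) added after 5 min compound pre-incubation at room temperature to dye-loaded HTR2A-CHO cells. Fluorescence followed for 3 min, sampled every second.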

[8] = biological target: 5-hydroxytryptamine receptor 2A (Homo sapiens) (UniProt P28223); experiment: 5-hydroxytryptamine receptor 2A (HTR2A) small molecule agonists, cell-based qHTS assay (AID 1963587); also: nearly all actives have a fitted effect of over 30% in size; also: potency is read from the fitted curve at half-maximal effect
Method in brief: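 CHO cells stably expressing human HTR2A, plated 18 h, loaded with calcium dye 1 h at 37 C. Agonist mode: compounds added and intracellular calcium fluorescence recorded kinetically for 2 min at 1 sec intervals.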

[9] = biological target: Muscarinic acetylcholine receptor M1 (Homo sapiens) (UniProt P11229); experiment: Cholinergic receptor muscarinic 1 (CHRM1) small molecule antagonists, cell-based qHTS assay (AID 1963588); also: nearly all actives have a fitted effect of over 40% in size
Sequence of Muscarinic acetylcholine receptor M1 (Homo sapiens) (P11229 whole entry, looked up): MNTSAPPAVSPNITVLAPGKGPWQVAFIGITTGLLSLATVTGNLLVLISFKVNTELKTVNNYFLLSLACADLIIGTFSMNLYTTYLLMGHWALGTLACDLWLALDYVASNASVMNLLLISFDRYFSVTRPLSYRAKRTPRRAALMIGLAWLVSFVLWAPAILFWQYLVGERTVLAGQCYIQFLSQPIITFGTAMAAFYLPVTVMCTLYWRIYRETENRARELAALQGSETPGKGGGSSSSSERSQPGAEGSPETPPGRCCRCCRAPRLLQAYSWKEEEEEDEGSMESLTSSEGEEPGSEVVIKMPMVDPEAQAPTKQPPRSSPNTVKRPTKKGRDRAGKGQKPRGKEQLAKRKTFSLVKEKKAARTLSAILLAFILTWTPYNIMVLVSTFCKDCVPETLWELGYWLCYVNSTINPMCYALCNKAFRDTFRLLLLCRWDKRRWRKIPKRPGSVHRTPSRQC
Method in brief: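 CHRM1-CHO calcium-flux assay, antagonist mode. Cells were seeded 18 h, dye-loaded 1 h at 37 C and given compound for 5 min at RT, then acetylcholine was added at 50nM. FDSS fluorescence was read 3 min; 15 concentrations, three runs.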

[10] = biological target: Muscarinic acetylcholine receptor M1 (Homo sapiens) (UniProt P11229); experiment: Cholinergic receptor muscarinic 1 (CHRM1) small molecule agonists, cell-based qHTS assay (AID 1963589); also: nearly all actives have a fitted effect of over 35% in size; also: potency is read from the fitted curve at half-maximal effect
Method in brief: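 CHO cells stably expressing human CHRM1, seeded 18 h at 37 C/5% CO2, dye-loaded 1 h at 37 C, then given compound in agonist mode; intracellular calcium fluorescence read kinetically at 1 s intervals. Fifteen concentrations, three independent runs.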

[11] = cAMP Responsive Elements (CRE) small molecule agonists, cell-based qHTS assay (AID 1963590)
Method in brief: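 CRE-bla HEK 293T cells in DMEM with 10% dialyzed FBS, NEAA, pyruvate and 25 mM HEPES were plated 18 h at 37 C/5% CO2, then exposed to compounds in DMSO for 3 h before LiveBLAzer B/G FRET substrate addition.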

[12] = cAMP Responsive Elements (CRE) small molecule antagonists, cell-based qHTS assay (AID 1963591; active = well fitted inhibition curve with a large enough effect in the signal ratio in the repeat runs, not every such curve was filed as active; the % refers to the signal ratio)
Method in brief: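 CRE-bla HEK293T cells were plated 18 h at 37 °C/5% CO2, pinned with compound in DMSO, then stimulated with NKH477 at 0.25 uM final for 3 h. LiveBLAzer B/G FRET substrate was added and plates incubated 2 h at room temperature.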

[13] = biological target: Beta-2 adrenergic receptor (Homo sapiens) (UniProt P07550); experiment: Adrenergic beta2 receptor (ADRB2) small molecule antagonists, cell-based qHTS assay (AID 1963592); also: nearly all actives have a fitted effect of over 50% in size; also: potency is read from the fitted curve at half-maximal effect
Sequence of Beta-2 adrenergic receptor (Homo sapiens) (P07550 whole entry, looked up): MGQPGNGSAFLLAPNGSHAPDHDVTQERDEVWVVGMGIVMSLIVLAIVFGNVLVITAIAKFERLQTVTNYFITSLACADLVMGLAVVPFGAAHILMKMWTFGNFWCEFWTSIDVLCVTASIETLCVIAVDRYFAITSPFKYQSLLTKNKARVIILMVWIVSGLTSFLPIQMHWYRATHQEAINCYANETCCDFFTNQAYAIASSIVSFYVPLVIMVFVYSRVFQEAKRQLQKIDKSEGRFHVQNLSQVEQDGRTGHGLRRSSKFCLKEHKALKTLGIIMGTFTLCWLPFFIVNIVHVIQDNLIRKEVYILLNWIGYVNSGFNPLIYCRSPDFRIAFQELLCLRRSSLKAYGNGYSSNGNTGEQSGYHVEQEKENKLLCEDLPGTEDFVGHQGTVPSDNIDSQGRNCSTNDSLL
Method in brief: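 Cells (CHO, stable ADRB2 overexpression) incubated 18-20hr at 37C; compounds added from DMSO; agonist mix (1nM isoproterenol, 100uM IBMX, 25uM Ro-20-1724) added; 0.5hr RT; d2-cAMP and anti-cAMP-cryptate added; 1hr RT; 665/615 nm read.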

[14] = biological target: Beta-2 adrenergic receptor (Homo sapiens) (UniProt P07550); experiment: Adrenergic beta2 receptor (ADRB2) small molecule agonists, cell-based qHTS assay (AID 1963593);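 also: CHO cells stably overexpressing human ADRB2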
Method in brief: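 CHO cells stably over-expressing ADRB2 were plated overnight at 37C, then dosed with compounds plus a stimulation mix containing 100uM IBMX and 25uM Ro-20-1724 for 0.5hr at room temperature. cAMP was measured by HTRF competition, 1hr.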

[15] = biological target: D(2) dopamine receptor (Homo sapiens) (UniProt P14416); experiment: Dopamine D2 receptor (DRD2) small molecule agonists, cell-based qHTS assay (AID 1963594); also: nearly all actives have a fitted effect of over 35% in size
Sequence of D(2) dopamine receptor (Homo sapiens) (P14416 whole entry, looked up): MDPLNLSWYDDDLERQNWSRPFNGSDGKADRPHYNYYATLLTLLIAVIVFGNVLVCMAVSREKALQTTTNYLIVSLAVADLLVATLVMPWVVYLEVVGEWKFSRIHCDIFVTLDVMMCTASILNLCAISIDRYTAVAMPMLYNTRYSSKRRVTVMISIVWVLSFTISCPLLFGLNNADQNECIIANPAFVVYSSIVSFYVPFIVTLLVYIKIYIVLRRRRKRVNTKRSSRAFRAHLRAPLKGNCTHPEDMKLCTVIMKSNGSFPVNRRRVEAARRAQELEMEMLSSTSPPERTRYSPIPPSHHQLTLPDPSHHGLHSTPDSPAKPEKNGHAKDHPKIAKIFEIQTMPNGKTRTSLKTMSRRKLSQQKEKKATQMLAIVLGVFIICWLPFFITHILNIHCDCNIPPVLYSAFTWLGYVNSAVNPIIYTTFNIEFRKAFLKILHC
Method in brief: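 HEK293 cells stably expressing human DRD2, pre-treated with PDE inhibitor Ro20-1724 (0.1 mM final) and compound 10 min at room temperature, then stimulated with NKH477 (200nM […]) for 30 min. cAMP read by HTRF (665/620 nm).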

[16] = biological target: D(2) dopamine receptor (Homo sapiens) (UniProt P14416); experiment: Dopamine D2 receptor (DRD2) small molecule antagonists, cell-based qHTS assay (AID 1963595; active = well fitted inhibition curve with a large enough effect in the signal ratio in the repeat runs, with a control signal flat; the % refers to the signal ratio; also: potency is read from the fitted curve at half-maximal effect)
Method in brief: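 Readout: HTRF cAMP, cAMP-d2 competing with cellular cAMP for anti-cAMP cryptate, read after 1 h. Cells: DRD2-HEK293. Conditions: 0.1 mM Ro20-1724, 12 nM quinpirole, 200 nM NKH477, 30 min RT.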

[17] = biological target: KiSS-1 receptor (Homo sapiens) (UniProt Q969F8); experiment: Human kisspeptin (KISS1R) small molecule agonists, calcium flux assay in KISS1R-HEK293 cells (AID 1920064; active = well fitted activation curve with a large enough effect in the repeat runs; also: potency is read from the fitted curve at half-maximal effect)
Sequence of KiSS-1 receptor (Homo sapiens) (Q969F8 whole entry, looked up): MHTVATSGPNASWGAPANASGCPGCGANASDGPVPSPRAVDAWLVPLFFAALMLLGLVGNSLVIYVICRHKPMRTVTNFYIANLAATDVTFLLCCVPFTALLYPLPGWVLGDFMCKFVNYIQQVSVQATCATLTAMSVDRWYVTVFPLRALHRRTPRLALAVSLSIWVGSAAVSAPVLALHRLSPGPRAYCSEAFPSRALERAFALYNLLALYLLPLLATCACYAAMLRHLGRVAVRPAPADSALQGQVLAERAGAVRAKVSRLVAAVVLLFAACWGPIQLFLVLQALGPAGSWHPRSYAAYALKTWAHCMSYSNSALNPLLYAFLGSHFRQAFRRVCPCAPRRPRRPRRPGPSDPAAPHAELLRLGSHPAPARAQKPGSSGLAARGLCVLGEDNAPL
Method in brief: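 HEK293 cells stably expressing human KISS1R were plated 18 h at 37 °C, loaded with calcium dye for 1 h at 37 °C, then given compound by pin tool. Fluorescence (Ex/Em 480/540) was read kinetically for 3 min.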

[18] = p53 small molecule agonists, cell-based qHTS assay with rat liver microsomes (AID 1963578)
Method in brief: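 p53RE-bla cells were exposed to compounds together with rat liver microsomes (0.5 mg/mL final) and NADPH (0.5 mg/mL final) for 16 h at 37 C, then read by LiveBLAzer beta-lactamase fluorescence after 2 h at room temperature.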

[19] = p53 small molecule agonists, cell-based qHTS assay with human liver microsomes (AID 1963577)
Method in brief: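 p53RE-bla reporter cells were pre-incubated 5 h at 37 C, then treated with compounds plus human liver microsomes (0.5 mg/mL final) and NADPH (0.5 mg/mL final) for 16 h at 37 C. Beta-lactamase activity was read by LiveBLAzer fluorescence after 2 h at room temperature.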

[20] = p53 small molecule agonists, cell-based qHTS assay (AID 1963582; active = well fitted activation curve with a large enough effect in the signal ratio in the repeat runs, not every such curve was filed as active; the % refers to the signal ratio)
Method in brief: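 p53RE-bla beta-lactamase reporter cells rested 5 h at 37 C/5% CO2, then received compounds in DMSO by pin transfer and were incubated 16 h at 37 C. LiveBLAzer B/G FRET substrate was loaded for 2 h at room temperature before fluorescence reading.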

Measured: Potency

CCCN(CCC)c1c([N+](=O)[O-])cc(C(F)(F)F)cc1[N+](=O)[O-]
active: [1] 19.3 µM and 61.1 µM
not listed: [17] | [18] | [19] | [20]
inactive: all other assays above

Cc1c(F)c(F)c(COC(=O)C2C(/C=C(\Cl)C(F)(F)F)C2(C)C)c(F)c1F (configuration not stated)
active: [1] 30.6 µM
not listed: [3] | [4] | [11] | [14] | [15] | [19] | [20]
inactive: all other assays above

O=[N+]([O-])c1cc(Cl)c(Cl)cc1Cl
not listed: [14] | [15] | [17] | [18] | [19] | [20]
inactive: all other assays above

CCOC(=O)COc1ccc(Cl)cc1Cl
not listed: [3] | [5] | [8] | [11] | [18]
inactive: all other assays above

O=C1NCN(c2ccccc2)C12CCN(CCCOc1ccc(F)cc1)CC2
inactive: [1] | [19] | [18] | [5] | [11]
active: [2] 9.52 µM | [3] 10.7 µM | [10] 4.77 µM | [13] 5.96 µM | [16] 0.106 µM

CCN(CC)CCc1c[nH]c2ccccc12
active: [7] 0.0221 µM | [8] 0.0091 µM
not listed: [2] | [6] | [19]
inactive: all other assays above

O=C(N[C@@H]1N=C(c2ccccc2F)c2cccc3c2N(CC3)C1=O)c1cc2ccccc2[nH]1
active: [2] 4.25 µM | [17] 15.1 µM | [8] 13.4 µM
not listed: [3] | [4] | [6] | [7] | [16] | [20]
inactive: all other assays above

CN1C(=O)[C@@H](NC(=O)c2cc3ccccc3[nH]2)N=C(c2ccccc2)c2ccccc21
not listed: [12] | [14] | [17] | [19] | [20]
inactive: all other assays above

S=C=NCCc1ccccc1
active: [1] 43.4 µM
not listed: [11] | [16] | [17]
inactive: all other assays above

C[C@H]1CCC[C@H](O)CCCCCc2cc(O)cc(O)c2C(=O)O1
not listed: [3] | [7] | [8] | [11] | [13] | [14] | [19]
inactive: all other assays above

c1cc(OCC2CO2)ccc1Cc1ccc(OCC2CO2)cc1 (configuration not stated)
active: [1] 27.4 µM and 27.3 µM
not listed: [2] | [7] | [11] | [12] | [14] | [20]
inactive: all other assays above

O=C1c2ccccc2C(=O)C1C(=O)C(c1ccccc1)c1ccc(Cl)cc1 (configuration not stated)
active: [2] 17.4 µM | [7] 4.21 µM
inactive: [1] | [17] | [19] | [18] | [5] | [20] | [10] | [12] | [15] | [16]

Cc1cc(SCc2sc(-c3ccc(C(F)(F)F)c(F)c3)nc2C)ccc1OCC(=O)O
inactive: [2] | [3] | [19] | [18] | [4] | [6] | [10] | [13] | [15] | [16]
active: [1] 61.1 µM | [7] 42.1 µM

O=S1(=O)OCC2C(CO1)C1(Cl)C(Cl)=C(Cl)C2(Cl)C1(Cl)Cl (configuration not stated)
active: [1] 24.3 µM
not listed: [2] | [11] | [12] | [20]
inactive: all other assays above

CCCCC(O)(Cn1cncn1)c1ccc(Cl)cc1Cl (configuration not stated)
inactive: [1] | [17] | [3] | [19] | [18] | [4] | [6] | [7] | [9] | [10] | [15]

CNC(=O)Oc1ccccc1C(C)C
not listed: [3] | [15] | [18] | [19]
inactive: all other assays above

CCCCNC(=O)OCC#CI
active: [1] 24.2 µM and 24.3 µM | [16] 68.6 µM
not listed: [2] | [8] | [11] | [12] | [13] | [20]
inactive: all other assays above

CC(C)(C)c1cc([N+](=O)[O-])cc(C(C)(C)C)c1O
active: [1] 34.4 µM
not listed: [3] | [5] | [9] | [11] | [12] | [13] | [20]
inactive: all other assays above
